This note sets out measurements from PubChem BioAssay AID485347 (National Center for Advancing Translational Sciences (NCATS), 2010).

Hit rate of the full screen: of about 340,000 compounds, about 1,200 (0.35%) were called active. Only a selection was taken, and actives are over-represented in it overall. Values without a mark were called inactive.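 How the source made its calls: active means potentiation over 3 SD above the plate norm (cut at about 30% in these data); inactive means the rest.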

D(2) dopamine receptor (Homo sapiens), sequence (P14416 whole entry, looked up): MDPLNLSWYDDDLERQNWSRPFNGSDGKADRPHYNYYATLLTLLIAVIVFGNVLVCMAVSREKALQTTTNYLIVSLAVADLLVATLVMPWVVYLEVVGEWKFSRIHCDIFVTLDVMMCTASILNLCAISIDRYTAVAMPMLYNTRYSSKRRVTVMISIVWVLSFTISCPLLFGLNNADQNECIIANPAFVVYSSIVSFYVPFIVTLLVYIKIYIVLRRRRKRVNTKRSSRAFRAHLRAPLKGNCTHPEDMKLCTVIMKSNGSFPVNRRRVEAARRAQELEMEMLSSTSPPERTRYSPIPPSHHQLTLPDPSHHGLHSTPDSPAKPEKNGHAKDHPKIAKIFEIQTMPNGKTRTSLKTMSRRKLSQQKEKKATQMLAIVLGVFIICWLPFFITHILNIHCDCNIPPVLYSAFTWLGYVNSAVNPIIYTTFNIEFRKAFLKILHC

In this assay the target is D(2) dopamine receptor (Homo sapiens) (UniProt P14416). As to the kind of experiment: HTS Assay for Positive Allosteric Modulators of the Human D2 Dopamine Receptor: Primary Screen for Potentiators. Further: 0% is about no effect. The following applies: HEK293 T-REx D2, calcium flux, EC20 dopamine potentiation; at 10 µM; hits give high values. The essentials:
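Potentiation of an EC20 dopamine calcium response is measured in a force-coupled, tetracycline-inducible Hek293 Trex D2 line. Compound-only kinetic reads over 180 s flag agonists before dopamine addition.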
For `Cc1cccc(Cn2c(=O)n(CCC(=O)NCCc3ccc(Cl)cc3)c(=O)c3sccc32)c1`, the potentiation was 13%.

Consider `CCOC(=O)c1cn[nH]c1NC(=S)Nc1ccccc1`, for which the potentiation is 3.61%.

For the compound `Cc1cccc(N2CCN(S(=O)(=O)c3ccc4[nH]c5c(c4c3)CCCCC5)CC2)c1C`, the potentiation is 2.56%.

On to `CC1CCN(c2nc3c(c(=O)[nH]c(=O)n3C)n2CCCc2ccccc2)CC1`, for which the potentiation is 45% (active).

Consider `CCOc1ccc(S(=O)(=O)Nc2ccc(C(=O)NCCCN3CCCC3=O)cc2)cc1`, for which the potentiation is 11.5%.

With `CC(C)CCC(C)NC(=O)c1ccc2nccnc2c1` (configuration not stated), the potentiation is 36.8% (active).

On to `O=C(COC(=O)/C=C/c1ccc(S(=O)(=O)N2CCCCCC2)cc1)NCc1ccccc1Cl`, for which the potentiation was -11.9%.

Consider `COc1cc(Cl)c(C)cc1NC(=O)CN1CCCCCC1`, for which the potentiation was -1.62%.

For the compound `COc1ccccc1NC(=O)c1oc2ccccc2c1NC(=O)C(C)C`, the potentiation was -4.17%.

For the compound `C=CCn1cc(-c2cccc(C(F)(F)F)c2)cc(C#N)c1=O`, the potentiation is -3%.

Consider `COc1ccc(C(C)=O)cc1CSc1nc2nc(C)cc(C)n2n1`, for which the potentiation was 34.5% (active).

`Cn1c(=O)[nH]c(=O)c2c1nc(NCCc1ccccc1)n2Cc1ccc(F)cc1`: the potentiation was -10.3%.

Take `CCc1nnc(NC(=O)c2c(O)c3c([nH]c2=O)CCCC3)s1`: the potentiation was 55.5% (active).

In the case of `CCn1c(CN2CCC(C)CC2)nc2cc(NC(=O)c3ccccc3[N+](=O)[O-])ccc21`, the potentiation is -38.3%.

For `O=C(COc1ccc(Cl)cc1)N1CCN(S(=O)(=O)c2ccc(Cl)cc2)CC1`, the potentiation is -3.15%.

In the case of `Cc1ccc(-c2cn(S(=O)(=O)c3cccc([N+](=O)[O-])c3)nc2N)cc1`, the potentiation was 30.3% (active).

As to `CCOC(=O)c1ccc(N2C(=O)c3n[nH]c(-c4ccco4)c3C2c2ccc(O)cc2)cc1` (configuration not stated), the potentiation was -20%.

In the case of `CCOC(=O)C1CCN(c2ncnc3c2c(-c2ccccc2)cn3-c2cccc(C)c2)CC1`, the potentiation is -2.84%.

For the compound `C=CCN1C(=O)C2(OCCCO2)c2cccc(Cl)c21`, the potentiation was 9.19%.

As to `CCc1nn(CC(=O)Nc2cccc(C)c2C)c(=O)c2cc3sccc3n12`, the potentiation is 8.71%.

With `O=C(NCc1cccc(Cl)c1)C1CCC(=O)N(C2CC2)C1` (configuration not stated), the potentiation is -9.09%.

In the case of `COc1cccc(-n2cc(C(=O)NCc3cccc(Cl)c3)c3ccccc3c2=O)c1`, the potentiation was 3.92%.

`C[N+](C)(C)CCNC(=O)c1c(O)c2c([nH]c1=O)CCCC2`: the potentiation was 13.8%.

Consider `COc1cccc(CNC(=O)CCC(=O)N2CC3CCCN3c3ccccc32)c1` (configuration not stated), for which the potentiation was -3.32%.

As to `COc1ccc(-c2nc(S(=O)(=O)c3ccccc3)c(N3CCCCC3)o2)cc1`, the potentiation was -5.46%.

Take `COc1ccccc1NC(=O)CSC1=Nc2ccccc2C2=NC(CC(=O)NCc3cccs3)C(=O)N12` (configuration not stated): the potentiation was -7.55%.

On to `O=C(COC(=O)c1ccc(O)cc1O)NNC(=O)c1cccs1`, for which the potentiation is -6.83%.
